# Source: PubChem BioAssay (NCATS)
# Values joined by “and” are separate entries in the source; they are usually repeats but may differ in a detail not shown here. Equal values may be shown once. Inconclusive results are not listed. A number with no mark means an inactive call. Active and inactive are the calls of the source. The call rests on the fitted dose curve; in most records, active means well fitted curve in the direction sought with a large enough effect; inconclusive means small, poorly fitted or top-dose-only effect, or another doubt; inactive means no such curve, though single readings can be large; an effect the other way counts as inactive or inconclusive.
# Key:
# [1] = biological target: Cellular tumor antigen p53 (Homo sapiens) (UniProt P04637); experiment: Primary qHTS for small molecule compounds that upregulate eGFP-tagged delta133p53alpha (in N-terminal) cells. (AID 2060322); settings: NCI-H358 eGFP-delta133p53alpha fluorescence, 24 h; activation: active compounds read high; further: nearly all actives have a fitted effect of over 75% in size; further: potency means the concentration at half of the fitted maximal effect;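 on activation: 0% = DMSO vehicle and 100% = reference activator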
# Chain of Cellular tumor antigen p53 (Homo sapiens) (P04637 whole entry, looked up): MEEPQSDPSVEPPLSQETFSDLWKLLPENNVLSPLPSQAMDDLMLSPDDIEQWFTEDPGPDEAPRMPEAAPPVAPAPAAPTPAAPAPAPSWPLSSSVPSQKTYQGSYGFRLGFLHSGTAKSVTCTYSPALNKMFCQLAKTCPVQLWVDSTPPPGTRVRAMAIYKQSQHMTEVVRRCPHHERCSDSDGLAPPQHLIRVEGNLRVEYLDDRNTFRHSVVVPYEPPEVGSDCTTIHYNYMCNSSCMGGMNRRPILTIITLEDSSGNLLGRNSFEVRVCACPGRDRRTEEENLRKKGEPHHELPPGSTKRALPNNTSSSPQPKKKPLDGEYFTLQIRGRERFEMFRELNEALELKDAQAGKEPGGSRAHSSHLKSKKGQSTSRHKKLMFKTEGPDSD
# How it was run: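 NCI-H358 cells pre-induced 24 h with 10 ng/ml doxycycline to express N-terminal eGFP-delta133p53alpha, then dosed 24 h at 37C without doxycycline; fixed, Hoechst-stained, GFP intensity by laser scanning cytometry, normalized to DMSO (0%) and 57.5 uM 5-azacytidine (100%).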
# [2] = biological target: Retinaldehyde dehydrogenase 3 (Homo sapiens) (UniProt P47895); experiment: qHTS for Inhibitors of the Aldehyde Dehydrogenase Family (ALDH1A3) Primary screen (AID 2061315); settings: ALDH inhibition qHTS; series mostly up to 56 µM;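 further: plate controls were DMSO vehicle for no effect and reference inhibitor for full effect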
# [3] = BET inhibitor-based combinations targeting novel dependencies in MECOM-rearranged (r) AML: SET-2 cell line (AID 2202231); settings: SET-2 AML cells viability, CellTiter-Glo luminescence, 48 h; viability: active compounds read low, concentration not given here; further: potency means the concentration at half of the fitted maximal effect; nearly all actives have a fitted effect of over 35% in size
# How it was run: (§1)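 500 cells/well; 11-pt dose curve; 48 h, standard incubator; CellTiter-Glo luminescence after 15 min RT; DMSO/empty-well normalization; AUC plus Z-AUC (mean-centered within each line).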
# [4] = BET inhibitor-based combinations targeting novel dependencies in MECOM-rearranged (r) AML: OCI-AML3 cell line (AID 2202232); settings: CellTiter-Glo luminescence, 48 h; Potency: OCI-AML3 viability; series mostly up to 46 µM; further: potency means the concentration at half of the fitted maximal effect; nearly all actives have a fitted effect of over 35% in size
# How it was run: as §1
# [5] = BET inhibitor-based combinations targeting novel dependencies in MECOM-rearranged (r) AML: MV-4-11 cell line (AID 2202233); settings: MV-4-11 AML viability, CellTiter-Glo luminescence, 48 h; series mostly up to 46 µM; further: potency means the concentration at half of the fitted maximal effect; nearly all actives have a fitted effect of over 45% in size
# How it was run: (§2)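 Cells were plated at 500 per well and exposed to each drug across an 11-point dose range for 48 hr at standard incubator conditions. Viability was read by CellTiter-Glo luminescence, and activity was expressed as AUC and per-cell-line Z-transformed AUC.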
# [6] = BET inhibitor-based combinations targeting novel dependencies in MECOM-rearranged (r) AML: HNT-34 cell line (AID 2202234); settings: HNT-34 AML viability, CellTiter-Glo luminescence, 48 h; series mostly up to 46 µM; further: potency means the concentration at half of the fitted maximal effect; nearly all actives have a fitted effect of over 35% in size
# How it was run: as §2
# [7] = BET inhibitor-based combinations targeting novel dependencies in MECOM-rearranged (r) AML: UCSD-AML1 cell line (AID 2202235); settings: UCSD-AML1 AML cells viability, CellTiter-Glo, 48 h; series mostly up to 46 µM; further: potency means the concentration at half of the fitted maximal effect; nearly all actives have a fitted effect of over 40% in size
# How it was run: as §2
# [8] = BET inhibitor-based combinations targeting novel dependencies in MECOM-rearranged (r) AML: AML-191 cell line (AID 2202236; further: potency means the concentration at half of the fitted maximal effect; nearly all actives have a fitted effect of over 35% in size); settings: AML-191 viability, CellTiter-Glo luminescence, 48 h; series mostly up to 46 µM
# How it was run: as §1
structure (smiles),measurement,setting,value
CCCNCCc1ccc(NS(=O)(=O)c2ccc(OC(F)(F)F)cc2)cc1,activation,[1],6.68%
same,Potency,[2],inactive
CC(C)(Cc1nc(-c2ccc(O)cn2)no1)C(=O)NC1=C(C(=O)O)CCCC1,activation,[1],2.86%
same,Potency,[2],inactive
C[C@@H]1O[C@@H](O[C@H]2[C@H](O[C@H]3[C@H](O[C@H]4CC[C@@]5(C)C(CC[C@]6(C)C5CC=C5[C@@H]7CC(C)(C)CC(=O)[C@]7(C)CC[C@]56C)[C@@]4(C)CO)O[C@H](C(=O)O)[C@@H](O)[C@@H]3O)O[C@H](CO)[C@H](O)[C@@H]2O)[C@H](O)[C@H](O)[C@H]1O (stereo partly specified),activation,[1],-17%
same,Potency,[2],inactive
CN1C(CCl)Nc2cc(Cl)c(S(N)(=O)=O)cc2S1(=O)=O (stereo unspecified),activation,[1],-11.7% and -7.64%
same,Potency,[2],inactive
CC(=O)Oc1cc2c(s1)CCN([C@H](C(=O)C1CC1)c1ccccc1F)C2,activation,[1],0.477%
same,Potency,[2],inactive
COc1cc(/C=C/C(=O)NCCn2c(C(F)(F)F)cc3ccccc32)cc(OC)c1OC,activation,[1],-3.67%
same,Potency,[2],inactive
C=CC(=O)Nc1ccc(CN2C(=O)N(c3cc(OC)cc(OC)c3)Cc3cnc(Nc4ccc(N5CCN(C)CC5)cc4)nc32)cc1,Potency,[1],13500 nM (active)
same,Potency,[2],inactive
C[C@@H]1C[C@@H]2O[C@H]2/C=C\C=C\C(=O)Cc2c(Cl)c(O)cc(O)c2C(=O)O1,Potency,[1],14800 nM (active)
same,Potency,[2],inactive
COc1cccc2nc(-c3cccs3)nc(NN3C(=O)C=C(C)C3=O)c12,Potency,[1],19300 nM (active)
same,Potency,[2],inactive
same,Potency,[3],417 nM (active)
same,Potency,[4],417 nM (active)
same,Potency,[5],166 nM (active)
same,Potency,[6],263 nM (active)
same,Potency,[7],105 nM (active)
same,Potency,[8],148 nM (active)
COc1ccc(OC)c(C2C(C#N)=C(N)Oc3n[nH]c(-c4ccc5ccccc5c4)c32)c1 (stereo unspecified),activation,[1],-0.333%
same,Potency,[2],inactive
CC[C@]1(O)C[C@@H]2CN(CCc3c([nH]c4ccccc34)[C@@](C(=O)OC)(c3cc4c(cc3OC)N(C)[C@H]3[C@@](O)(C(=O)OC)[C@H](OC(C)=O)[C@]5(CC)C=CCN6CC[C@]43[C@@H]65)C2)C1,activation,[1],-35.1%
same,Potency,[2],inactive
CCC(C)/C=C(C)/C=C/C(=O)C1CCC(O)C(C)(O)C1=O (stereo unspecified),activation,[1],14.5%
same,Potency,[2],inactive
CCc1c(Cl)c(O)c(Cl)c(O)c1C(=O)O[C@H]1[C@H](O)[C@H](OC)[C@H](OC/C2=C\C=C\C[C@H](O)/C(C)=C\[C@H](CC)[C@@H](O[C@@H]3OC(C)(C)[C@@H](OC(=O)C(C)C)[C@H](O)[C@@H]3O)/C(C)=C/C(C)=C/C[C@@H]([C@@H](C)O)OC2=O)O[C@@H]1C,activation,[1],-0.333%
same,Potency,[2],inactive
CC[C@H](C)/C=C(C)/C=C/C(=O)Cc1cc(O)c(C)c(O)c1C=O,activation,[1],7.63%
same,Potency,[2],inactive
COc1ccccc1NC(=O)Nc1ccc2ccccc2c1,activation,[1],-9%
same,Potency,[2],inactive
CC(C)=C/C=C\[C@H](C)[C@H]1CC[C@]2(C)C[C@@H]3C(C)=CC(=O)C3/C(CO)=C\C[C@@H]12 (stereo partly specified),activation,[1],-9.92%
same,Potency,[2],inactive
COc1cccc(OC)c1-c1cc(C(=O)N[C@@H](CC(C)C)C(=O)O)nn1-c1ccnc2cc(Cl)ccc12,activation,[1],15.8%
same,Potency,[2],inactive
CC(=O)NC1C(OC(C)(C)C2CCC3(C)C=C(C4CCC5C4(C)CC(O)C4OC(C(C)(C)O)CCC45C)CCC3O2)OC(CO)C(O)C1O (stereo unspecified),activation,[1],-3.05%
same,Potency,[2],inactive
O=c1[nH]cnc2c([C@@H]3N[C@H](CO)[C@@H](O)[C@H]3O)c[nH]c12,activation,[1],10.3%
same,Potency,[2],inactive
CC(=O)OC[C@@]12C(=O)C[C@@H](C)[C@]3(C[C@@H](c4ccoc4)O[C@H]3OC(C)=O)[C@H]1CCC[C@]21CO1,activation,[1],11.5%
same,Potency,[2],inactive
CC1OC2OC(=O)C3(C)CC4C5(CO5)C5=CC(=O)OC(C)(C)C5=CC(=O)C4(C)C(C1=O)C23 (stereo unspecified),activation,[1],12.2%
same,Potency,[2],inactive
CO[C@@H](Cc1ccc(OCCc2nc(-c3ccccc3)oc2C)c2ccsc12)C(=O)O,activation,[1],-6.25%
same,Potency,[2],inactive
C=Cc1cc2oc(-c3ccc(O)c(F)c3)nc2cc1O,activation,[1],-1%
same,Potency,[2],inactive
CC1CC(O)/C=C/C(O)C(O)CC(=O)Cc2c(Cl)c(O)cc(O)c2C(=O)O1 (stereo unspecified),activation,[1],4.58%
same,Potency,[2],inactive
CC/C=C\C/C=C\C/C=C\CCCCCCCC(=O)OCC(O)COC1OC(CO)C(O)C(O)C1O (stereo unspecified),activation,[1],29.8%
same,Potency,[2],inactive
